Screening results (PubChem BioAssay)
A selection: hits, their analogues and other compounds. The true share with any hit is near 19%.
IL1B secr inh: inhibitors of inflammasome signaling (IL-1 beta secretion); activity change, % at 57.5 µM; 4.7% of 360,000 active; THP-1 LPS/ATP IL-1B secretion, AlphaLISA, 16 h; stronger effect = lower value; in the data active = activity change below about -50%; inconclusive = mostly about -30% to -49%
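Secreted IL-1B measured by AlphaLISA bead assay after 16 h compound exposure of THP-1 cells; compounds (final up to 57.5 uM) added 1 h before LPS (250 ng/mL) and ATP (1.25 mM) stimulation; lower signal means less secretion.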
SW480 rerep: DNA re-replication induction in SW480 cells; SW480 DNA re-replication, Hoechst DNA content imaging, 48 h; Potency, µM (series often up to 46.1 µM), actives largely listed as activators; 1.8% of 340,000 active; AID 624297; note: nearly all actives have a fitted effect of over 55% in size
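Cells (250 per well) received 23 nL compound or DMSO by pin tool and were kept 48 hr at 37 C, 5% CO2. Nuclei were then stained with Hoechst for 40 min and scanned for DNA content.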
BCR signal inh: inhibitors of chronic active B-cell receptor signaling. AID 493014. Potency, µM (doses to about 46.1 µM), most hits filed as inhibitors. ABC-DLBCL IkBa-CBG/CBR reporter, luminescence ratio, 4 h. 0.05% of 340,000 active; active = well fitted inhibition curve with a large enough effect in the signal ratio, with a control signal flat, not every such curve was filed as active; inconclusive = small, poorly fitted or top-dose-only effect, or effect the other way, or a change in a side signal; the % refers to the signal ratio
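Cell line TMD8 (human ABC DLBCL), stably expressing tet-inducible CBG68-IkBa fusion and CBR; IMDM/0.5% FBS; cpd up to 46 uM; dox induction, 4 h, 37C/5% CO2; dual luminescence; green/red ratio; MG132 control.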
TDP1 cell CPT: growth inhibition of DT40 Tdp1-/-;hTDP1 cells with camptothecin (screen for TDP1 inhibitors) | chicken DT40 Tdp1-/-;hTDP1 cells + 20 nM CPT, ATP luminescence, 48 h | AID 686979 | 12% of 420,000 active | Potency, µM (highest dose often 46.2 µM), actives largely listed as inhibitors; note: nearly all actives have a fitted effect of over 55% in size
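Chicken DT40 Tdp1-/- cells stably complemented with human TDP1 were seeded at 400 cells/well in medium containing 20 nM camptothecin, exposed to pin-transferred compounds, and grown at 37 °C for at least 48 hr. Viability was read as ATP luminescence.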
MCF10A rerep: inducers of DNA re-replication in MCF 10A breast cells | 2.9% of 350,000 active | MCF 10A DNA re-replication, Hoechst nuclear intensity, 48 h | Potency, µM (doses to about 46.1 µM), usual class: activators | AID 624296; note: nearly all actives have a fitted effect of over 50% in size
TDP1 cell noCPT: qHTS for Inhibitors of human tyrosyl-DNA phosphodiesterase 1 (TDP1): qHTS in cells in absence of CPT. Potency, µM (highest dose often 46.2 µM), usual class: inhibitors. 15% of 420,000 active. DT40 Tdp1-/- hTDP1 cells, no CPT, ATP luminescence, 48 h. AID 686978, 2013; note: nearly all actives have a fitted effect of over 55% in size
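A cellular qHTS used chicken DT40 cells lacking endogenous Tdp1 but carrying stably transfected human TDP1. Compounds were applied without camptothecin, and cell growth kinetics were judged by ATP-dependent luminescence after ≥48 hr.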
Numbers stand for hits; . = inactive; ? = inconclusive; / = not tested or not shown; [ ] = remark or other dose. Unless noted, calls come from the whole dose curve; as a rule, active = well fitted curve in the direction sought with a large enough effect; inconclusive = small, poorly fitted or top-dose-only effect, or another doubt; inactive = no such curve, though single readings can be large; an effect the other way counts as inactive or inconclusive.

SMILES | IL1B secr inh | SW480 rerep | BCR signal inh | TDP1 cell CPT | MCF10A rerep | TDP1 cell noCPT
Oc1ccc(/C=N/Nc2cccc3cccnc23)c(O)c1 | -76.8 | . | ? | ? | . | ?
O=C(COC(=O)C1CSC2(c3ccc(F)cc3)CCC(=O)N12)NC(=O)NC1CCCC1 (stereo not drawn) | . | . | . | . | .[9.22 µM] | .
CC[C@H](CC[C@@H](C)C1CC[C@H]2[C@@H]3CC=C4C[C@@H](O)CC[C@]4(C)[C@H]3CC[C@]12C)C(C)C (stereo partly drawn) | / | / | / | . | / | .
OCCc1ccc(O)c(-n2nc3ccccc3n2)c1 | . | . | . | . | . | .
O=C(NC1CCCCCCC1)c1ccc(F)cc1 | . | . | . | . | . | .
O=S(=O)(Nc1ccc(O)c(Sc2nc3ccccc3s2)c1)c1ccc(F)cc1 | . | . | . | . | ? | ?
O=C(NCC1CCCO1)C1CCCN(Cc2cnn(-c3ccccc3)c2-n2cccc2)C1 (stereo not drawn) | . | .[9.22 µM] | ? | . | . | ?
COc1ccc(/C=N/NC(=O)c2ccncc2)cc1CN1CCOCC1 | / | . | . | . | . | .
O=C(NCCc1ccccc1)c1ccc(CSc2nc3cccnc3n2Cc2ccccc2)cc1 | / | / | / | ? | / | 15µM
CCc1ccc([C@@H]2CC=C(C(=O)O)[C@H](c3cccc(Cl)c3)N2S(=O)(=O)c2ccc(C)cc2)cc1 | . | . | . | . | . | .
O=C(COC(=O)c1ccccc1NCCO)NNC(=O)c1cccs1 | . | . | . | . | . | ?
Cc1ccc(/C=C2/Sc3ccc(C(=O)N4CCN(C)CC4)cc3NC2=O)cc1 | . | ? | . | 23µM | ? | ?
O=C(Nc1ccc2c(c1)CCCN2C(=O)c1cccs1)c1ccccc1C(F)(F)F | / | / | / | ? | / | 23.1µM
O=C(Nc1cccc2c1CCCC2)c1cccc(F)c1 | . | . | . | . | . | ?
COc1cc(N(C(C)=O)c2ccc(O)c(C(=O)O)c2)c2ncccc2c1 | . | / | / | . | / | .
CCN(c1ccccc1)S(=O)(=O)c1ccc(NC(=O)c2ccco2)cc1 | . | . | ? | ? | . | ?
Cc1cccc(N2CCN(C(=O)c3ccc4c(Cl)c5c(nc4c3)CCCC5)CC2)c1C | / | / | / | 18µM | / | ?
CC(C)CC1NC(=O)C(CCCN)NC(=O)C(C(C)C)NC(=O)C2CCCN2C(=O)C(Cc2ccccc2)NC(=O)C(CC(C)C)NC(=O)C(CCCN)NC(=O)C(C(C)C)NC(=O)C2CCCN2C(=O)C(Cc2ccccc2)NC1=O (stereo not drawn) | / | . | / | / | ? | /
O=C(CN1CCCC1)Nc1ccccc1Sc1ccc(Cl)cc1 | . | . | . | . | ? | ?
C[C@H](CO)N1C[C@H](C)[C@@H](CN(C)S(C)(=O)=O)Oc2ccc(NC(=O)c3ccncc3)cc2C1=O | . | . | . | . | . | .
COc1cccc(C(=O)NNC(=S)NC2CCCCC2)c1 | . | . | ? | 16µM | . | ?
COc1cc(/C=C/c2ccc3cccc(OC)c3n2)c(OC(C)=O)c([N+](=O)[O-])c1 | ? | ? | ? | 12µM | 6.5µM | 15µM
COc1cccc2c(SCC(=O)N/N=C/c3ccc(O)c(O)c3)cc(C)nc12 | -64 | ? | . | . | . | ?
Cc1cc(C)cc(OCC(=O)NCC2(N3CCOCC3)CCCCC2)c1 | / | / | / | ? | / | 25.9µM
COc1ccc2nc(C)cc(SCC(=O)O)c2c1 | . | . | ? | . | . | .
O=C(NCCc1cccnc1)C1CCC(=O)N(Cc2ccc(Cl)cc2)C1 (stereo not drawn) | . | . | . | . | . | .
CN(C)CCCN(C(=O)c1ccc(S(=O)(=O)N2CCc3ccccc32)cc1)c1nc2ccc(F)cc2s1 | -81 | ? | . | ? | . | ?
C=CCOC(=O)c1ccc(-n2cnc(C)n2)nc1 | . | . | ? | . | . | .
Cc1c(Cl)cccc1NC(=O)Cc1cccs1 | . | . | . | . | . | .
